# In the library only some 2.2% were active in any assay of this set; here they are far more common.
# HTR5A ag ctr = activates human HTR5A in OPRM1-OPRD1 agonist counter-screen; P47898; HTR5A agonist assay, luminescence, cell-based; activation, % at 9.3 µM; hit rate 0.61% among 340,000; in the data active = activation mostly above about 9.5%, no sharp cut-off; inactive = mostly below about 7.6%;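 also: 0% = cells with vehicle only and 100% = reference agonist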
# m5-HT2A agonist = agonists of mouse serotonin 5-HT2A receptor (HTR2A). P35363. CHO-K1 mHTR2A beta-arrestin complementation, luminescence; percent of 30 µM serotonin response. activation, % at 7.6 µM. hit rate 0.66% among 360,000. AID 624169;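 active = activation above a run cutoff, the mean activation of all tested compounds plus 3 SD, cut at about 14% in these data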;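 also: 0% = plate median of compound wells and 100% = 30 µM serotonin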
# Target sequence (P35363 whole entry, looked up): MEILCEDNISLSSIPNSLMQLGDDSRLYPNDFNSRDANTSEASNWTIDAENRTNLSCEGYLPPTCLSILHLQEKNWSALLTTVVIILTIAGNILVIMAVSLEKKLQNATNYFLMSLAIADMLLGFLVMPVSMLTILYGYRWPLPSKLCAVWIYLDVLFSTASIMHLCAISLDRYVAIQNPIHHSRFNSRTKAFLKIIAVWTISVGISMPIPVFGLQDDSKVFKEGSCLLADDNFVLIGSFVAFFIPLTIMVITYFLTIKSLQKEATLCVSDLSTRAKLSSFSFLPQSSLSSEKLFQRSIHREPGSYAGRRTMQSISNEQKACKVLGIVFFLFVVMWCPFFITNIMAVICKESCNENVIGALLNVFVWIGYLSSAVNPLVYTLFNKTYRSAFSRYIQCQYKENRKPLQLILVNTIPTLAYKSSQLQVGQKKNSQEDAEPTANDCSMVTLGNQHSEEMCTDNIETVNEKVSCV
# OPRM1-OPRD1 ag = OPRM1-OPRD1 heterodimerization agonism; P35372+P41143; cells, luminescence; activation, % at 9.3 µM; hit rate 0.3% among 340,000; AID 504326; in the data active = activation above about 18%;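 also: 0% = vehicle-treated cells and 100% = reference agonist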
# HTR5A inv ctr = counter-screen for OPRM1-OPRD1 inverse agonists: human HTR5A inverse agonism; HTR5A cell line, luminescence; inhibition, % at 9.3 µM; hit rate 0.083% among 340,000; in the data active = inhibition mostly above about 23%, no sharp cut-off; inactive = mostly below about 18%;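 also: 0% = cells with DMSO and 100% = no-cell wells with DMSO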
# OPRM1-OPRD1 inv = inverse agonist of human OPRM1-OPRD1 heterodimerization | hit rate 0.21% among 340,000 | inhibition, % at 9.3 µM | P35372+P41143 | cell-based MOR-DOR heterodimer luminescence, inverse agonism; in the data active = inhibition above about 22%, passing the limit was not always enough;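 also: 0% = cells with DMSO and 100% = wells without cells with DMSO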
# HGIII-sPLA2 inh = Inhibits HGIII-sPLA2 liposome hydrolysis, primary screen | QFRET BODIPY PC-A2 liposome hydrolysis, fluorescence | inhibition, % at 12.2 µM | hit rate 0.56% among 370,000 | AID 743126;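 active = inhibition above mean plus 3 SD of compounds lying within the high and low control bounds, cut at about 19% in these data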;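 also: 0% = median of test compound wells and 100% = no enzyme DMSO wells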
# OPRM1 ag = activates human mu opioid receptor in HTR2A counterscreen | shares compounds with m5-HT2A agonist | activation, % at 9.3 µM | AID 624380 | hit rate 5.3% among 2,300 | U2OS OPRM1 beta-arrestin PathHunter, luminescence; DMSO 0%, DAMGO 9.3 µM 100%;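 active = mean activation above the mean of DMSO-only wells plus 3 SD, cut at about 0.5% in these data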
# m5-HT2A ag conf = confirmation of mouse HTR2A serotonin receptor agonists. CHO-K1 PathHunter beta-arrestin recruitment, luminescence; DMSO 0%, 30 µM serotonin 100%. shares compounds with m5-HT2A agonist. activation, % at 7.6 µM. hit rate 19% among 2,300;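 active = mean activation across triplicates above the hit threshold derived in the original primary screen, cut at about 15% in these data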
# Active calls of the source: *; nt = no result given.
SMILES,HTR5A ag ctr,m5-HT2A agonist,OPRM1-OPRD1 ag,HTR5A inv ctr,OPRM1-OPRD1 inv,HGIII-sPLA2 inh,OPRM1 ag,m5-HT2A ag conf
Cc1cccc(Cl)c1-n1nnnc1C1(C)CSCC(=O)N1Cc1ccc(F)cc1 (stereo not given),nt,nt,nt,nt,nt,-9,nt,nt
COc1ccc(C)cc1S(=O)(=O)N(C)CC(=O)NCc1ccco1,-6,16*,-3,11,13,9,-1,-3
Cc1cc(NC(=O)CSc2c3c(nc4ccccc24)CCC3)no1,3,15*,1,-19,-5,-2,-1,-5
COC(=O)[C@H]1C[C@@]2(N3CCCCC3)c3ccccc3N(C(=O)OC(C)(C)C)[C@H]2N1C(=O)OC(C)(C)C,nt,nt,nt,nt,nt,15,nt,nt
COc1cc(C(C)=O)ccc1OCC(O)CN1CCN(c2ccccn2)CC1 (stereo not given),3,23*,-1,-11,5,-1,0,86*
CCC[C@H]1[C@@H](NC(=O)NCC)CC[C@@]23CCCN2C(=O)CCC[C@@H]13,nt,nt,nt,nt,nt,1,nt,nt
COC(=O)/C(N=Nc1cccc(C(F)(F)F)c1)=C(\C)O,0,12,2,-20,-10,5,nt,nt
COc1ccc(-n2c(SCC(=O)NCC3CCCO3)nc3c(c2=O)SCC3)cc1 (stereo not given),-3,15*,-2,8,8,2,-1,-5
CN1C(=O)NC(c2ccc(O)cc2)C2=C1CN(c1ccc(O)cc1)C2=O (stereo not given),1,20*,-1,-3,6,3,-1,-4
COC(=O)CCCC1=CC2=C(c3ccccc3)C(=O)C(C)(OC(=O)C3CCCC3)C(=O)C2=CN1CCc1ccccn1 (stereo not given),-2,15*,-1,-12,4,-8,0,-5
C[C@@H]1CCN(C2CC2)S(=O)(=O)c2ccc(N3CC[C@@H](O)C3)cc2O1,nt,nt,nt,nt,nt,4,nt,nt
O=C(c1cccc(S(=O)(=O)NCc2ccccc2)c1)N1CCCCC1,1,19*,0,0,2,6,0,3
Cc1ccc(N2C(=O)N(CC(=O)NCc3ccc(Cl)cc3)C(=O)C2C)cc1 (stereo not given),-1,-5,-2,-18,9,-7,nt,nt
COc1cc2c(cc1NC(=O)Nc1ccc(C)cc1)oc1ccccc12,-3,-2,4,-11,-20,-8,nt,nt
O=C(NCCN1CCC(Cc2ccccc2)CC1)C1CCCN(S(=O)(=O)c2cnc[nH]2)C1 (stereo not given),2,-7,-2,-6,12,-15,nt,nt
Nc1c(C(=O)Nc2cccc(F)c2)nnn1-c1ccc2c(c1)OCCO2,7,15*,9,-17,-48,2,0,0
C=C(C)CN1CCN(S(=O)(=O)c2ccc(C)c(N(C)S(=O)(=O)c3ccc(C)cc3)c2C)CC1,3,22*,1,18,-7,-3,0,-3
COc1ccccc1NC(=O)c1ccccc1C(=O)O,-2,2,-3,5,13,8,nt,nt
C=CCc1ccccc1OCCn1ccnc1,4,15*,-1,-12,3,-7,-1,-5
C=CCn1c(SCc2ccc(C(=O)O)cc2)nc2sc(C)c(C)c2c1=O,-1,13,-2,10,10,-22,nt,nt
CC(CCc1ccc(O)cc1)NCCc1ccc(O)c(O)c1 (stereo not given),3,27*,0,4,2,10,0,120*
Cc1ccc(C)c(-n2c(CNc3ccc(F)cc3)nnc2SCC(N)=O)c1,3,18*,-2,-8,11,0,-1,-4
Cc1cc(NS(=O)(=O)c2ccc(NC(=S)NC(=O)c3cccc(S(=O)(=O)N(C)C)c3)cc2)no1,-1,16*,-3,26,14,1,-1,-4
CN(C(=O)COC(=O)c1cncc(Br)c1)C1CCS(=O)(=O)C1 (stereo not given),1,4,-1,-3,4,2,nt,nt
C=CCn1c(COc2ccc(C)cc2)nnc1SCC(=O)Nc1ccc(Oc2ccccc2)cc1,nt,nt,nt,nt,nt,-12,nt,nt
SMILES,HTR5A ag ctr,m5-HT2A agonist,OPRM1-OPRD1 ag,HTR5A inv ctr,OPRM1-OPRD1 inv,HGIII-sPLA2 inh,OPRM1 ag,m5-HT2A ag conf
Cc1cccc(-c2cccc3c4c([nH]c23)[C@@H]2C[C@H](N(C)C(=O)C3CCCCC3)[C@H]([C@H](C)O)CN2CC4)c1,nt,nt,nt,nt,nt,3,nt,nt
CCCCNC(=O)/C=C1\Sc2ccccc2NC1=O,-1,-5,-1,-19,3,-4,nt,nt
COc1cccc(OC)c1OCCOCCn1cnc2ccccc2c1=O,2,18*,-1,-8,6,4,0,-3
Cn1c(=O)n(C)c2cc(/C=C3/SC(=O)N(CC(=O)N4CCOCC4)C3=O)ccc21,-2,17*,0,5,1,9,-1,-1
O=C(Nc1nc2c(s1)COc1ccccc1-2)c1cccs1,-6,-5,1,18,-7,-12,nt,nt
CCCC/C=C1/[C@H](c2ccccc2)N(C)C2=N[C@H](c3ccccc3)CC(=O)N21,nt,nt,nt,nt,nt,-4,nt,nt
COc1ccc(N(C)S(=O)(=O)c2cccc(C(=O)Nc3nnc(C)s3)c2)cc1,5,-1,-1,-13,6,2,nt,nt
Cc1nn(C)c(C(=O)Nc2ccn(C34CC5CC(CC(C5)C3)C4)n2)c1[N+](=O)[O-],7,15*,1,-30,-5,1,0,12
COc1cc(/C=N/NC(=O)c2ccc(NC(=O)C3CC3)cc2)ccc1OC(C)=O,-2,2,0,-21,0,0,nt,nt
COc1ccc(-c2csc(Cc3nnc4n3CCCCC4)n2)cc1OC,4,15*,-1,18,8,6,-1,0
CN1CCC(N(C)C(=O)COc2ccccc2-c2ccccc2)CC1,1,18*,0,0,1,1,-1,4
Cc1cc2cc(CCNC(=O)CCc3ccccc3)c(=O)[nH]c2cc1C,5,22*,-2,-14,12,-2,-1,-3
COc1ccc(-c2[nH][nH]c(=O)c2NC(=O)c2ccccn2)cc1,nt,3,nt,nt,nt,14,nt,nt

# Screening data: PubChem BioAssay, The Scripps Research Institute Molecular Screening Center
